Screen size: about 310,000 compounds; about 14,000 (4.5%) showed an effect of 50% or more. Effects have a minus sign here. Only a selection was taken, and strong results are over-represented in it overall.
molecular target: human ether-à-go-go-related gene (hERG) potassium channel (human, UniProt Q12809); test: primary screen, population patch clamp on CHO cells stably expressing hERG; higher = less effect of the substance
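Further: peak tail current of the secondary pulse compared with the same well before compound.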

human ether-à-go-go-related gene (hERG) potassium channel, sequence (Q12809 whole entry, looked up): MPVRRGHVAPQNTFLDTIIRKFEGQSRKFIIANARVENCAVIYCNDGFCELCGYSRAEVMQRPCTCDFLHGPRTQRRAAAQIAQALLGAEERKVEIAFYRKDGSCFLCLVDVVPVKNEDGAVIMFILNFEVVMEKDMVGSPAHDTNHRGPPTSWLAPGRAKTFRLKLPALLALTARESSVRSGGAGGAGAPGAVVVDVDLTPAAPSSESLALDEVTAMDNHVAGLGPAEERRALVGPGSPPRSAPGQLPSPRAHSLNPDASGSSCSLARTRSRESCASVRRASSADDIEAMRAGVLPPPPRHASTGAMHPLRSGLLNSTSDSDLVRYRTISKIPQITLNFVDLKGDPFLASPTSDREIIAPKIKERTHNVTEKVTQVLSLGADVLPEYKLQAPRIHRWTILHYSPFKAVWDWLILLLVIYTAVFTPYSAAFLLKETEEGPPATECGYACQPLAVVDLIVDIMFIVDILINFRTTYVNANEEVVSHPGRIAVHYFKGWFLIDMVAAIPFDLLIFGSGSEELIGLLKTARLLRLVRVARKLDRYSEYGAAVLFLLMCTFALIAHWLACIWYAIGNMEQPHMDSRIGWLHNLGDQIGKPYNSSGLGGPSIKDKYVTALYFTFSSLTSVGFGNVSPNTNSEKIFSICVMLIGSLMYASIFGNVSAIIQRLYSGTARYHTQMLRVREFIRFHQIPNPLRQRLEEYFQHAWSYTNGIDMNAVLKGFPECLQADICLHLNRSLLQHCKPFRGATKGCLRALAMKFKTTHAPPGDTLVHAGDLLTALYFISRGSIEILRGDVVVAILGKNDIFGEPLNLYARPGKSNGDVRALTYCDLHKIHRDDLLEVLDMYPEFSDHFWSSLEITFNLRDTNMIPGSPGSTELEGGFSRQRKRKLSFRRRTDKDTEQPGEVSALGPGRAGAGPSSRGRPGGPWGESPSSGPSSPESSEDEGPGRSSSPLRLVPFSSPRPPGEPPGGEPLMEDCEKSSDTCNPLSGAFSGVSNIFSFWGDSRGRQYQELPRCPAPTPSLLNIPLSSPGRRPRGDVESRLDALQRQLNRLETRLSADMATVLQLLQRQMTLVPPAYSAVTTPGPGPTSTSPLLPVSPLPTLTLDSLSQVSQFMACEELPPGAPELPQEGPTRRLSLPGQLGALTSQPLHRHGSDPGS

SMILES | hERG current change (%, negative = inhibition) at 10uM
CCCCn1c(SCC(=O)Nc2cc(NC(=O)c3ccco3)ccc2C)nc2ccccc2c1=O | -8.62%
COCCn1c(SCc2nnc(-c3ccc(OC)c(OC)c3)o2)nnc1-c1ccncc1 | 1.42%
COc1ccc(CNCc2ccc(C(F)(F)F)cc2)cc1OC.O=C(O)C(=O)O | 6.54%
Cc1ccccc1C(OCCN(C)C)C1CCCCC1.O=C(O)C(=O)O (centres unmarked) | -16.3%
COc1ccccc1CN1CCC(n2nccc2NC(=O)c2ccccc2Cl)CC1 | -76.2%
Cc1c(CC(=O)N2CCN(C(=O)C3COc4ccccc4O3)CC2)c(=O)oc2cc(O)ccc12 (centres unmarked) | -44.7%
O=C(Nc1ccccc1F)C1(c2ccccc2)CC1(Cl)Cl (centres unmarked) | -70%
CCC(=NCCc1c(C)[nH]c2ccccc12)C1=C(O)CC(c2ccccc2)CC1=O (centres unmarked) | 6.02%
CCOC(=O)C1(CCc2ccccc2)CCN(Cc2cccc3nccnc23)CC1 | -60.5%
O=C(NCC(=O)N1CCN(c2ccccc2O)CC1)c1ccc(Br)o1 | -4.93%
Cc1ccc(NC(=O)CSCC(=O)Nc2cc(Cl)ccc2N2CCOCC2)cc1 | -14.8%
Cc1ccc2c(c1)nnn2C1CCN(CC(=O)NCc2ccccc2F)CC1 | -59.9%
O=C(Nc1ccccc1N1CCN(C(=O)c2ccccc2)CC1)c1cccc(Cl)c1 | -67.8%
CCOC(=O)C1=C(C)N=c2s/c(=C\c3cccc(OCC(=O)O)c3)c(=O)n2C1c1ccccc1OC (centres unmarked) | 28.7%
C[C@@H](CN1C2=NC[C@H](Cc3ccc(O)cc3)N2C[C@H]1Cc1ccc(O)cc1)NC(=O)CCC1CCCCC1 | -10.3%
COc1cccc(NC(=O)NCCN2CCCCC2)c1 | -13.7%
CCN(CC)c1ccc(NC(=O)c2ccc(=O)[nH]c2)cc1S(=O)(=O)Nc1ccc(OC)cc1 | -7.22%
Cc1cc(C)c2sc(NC(=O)C3=COCCO3)nc2c1 | -11.6%
Cc1ccc(S(=O)(=O)Cc2ccc(C(=O)N3CCC(C(N)=O)CC3)o2)cc1 | 30.7%
COc1ccc(C)cc1-n1c(SCC(=O)NC2CC2)nc2ccccc2c1=O | -17.4%
Cc1cc(NC(=O)/C=C/c2cccc(Cl)c2)n(-c2nc3ccccc3[nH]2)n1 | -1.83%
N#CCCn1cc(C(=O)Nc2ccc(C(=O)O)cc2)c(-c2cc3ccccc3o2)n1 | 10.7%
Cc1cc(Cl)ccc1OC(C)C(=O)OCC(=O)Nc1ccc2[nH]c(=O)[nH]c2c1 (centres unmarked) | -3.04%

SMILES | hERG current change (%, negative = inhibition) at 10uM
COc1ccc(SC[C@H](Cc2ccccc2)N2CC[C@@H](C(C)(C)C)CCC2=O)cc1 | 9.92%
O=S(=O)(NCCCc1ccccc1)c1ccc(Br)cc1 | -9.3%
O=C(OCc1ccc(Br)cc1)c1cccc(S(=O)(=O)N2CCCC2)c1 | -6.47%
O=C(Cn1cnc2ccccc21)OCC(=O)N1CCCc2ccccc21 | 8.8%
CNC(=S)Nc1cc(C(=O)N2CCCC2)ccc1N1CCCC1 | 28.1%
Cc1nn(C)c(C(=O)NNC(=S)NCc2ccco2)c1Cl | 7.69%
COc1ccc(N(C(=O)c2cccnc2)S(=O)(=O)c2ccc3c4c(cccc24)C(=O)N3C)cc1 | 17.7%
Cc1cc(C)c(NC(=O)C2CCCN2CCO)c(C)c1 (centres unmarked) | -14.5%
CC(Sc1nc2ccccc2c(=O)n1CC1CCCO1)C(=O)N(C)Cc1ccccc1 (centres unmarked) | -59.8%
COc1ccc(-n2nc(C(=O)N3CCC(N4CCCCC4)CC3)c3c4ccccc4n(C)c3c2=O)cc1 | 7.1%
CCOc1ccc(Cl)cc1CNCCNCCO.Cl | 24.3%
CCCOc1ccccc1-c1nc2c([nH]1)c(=O)[nH]c(=O)n2C | 8.5%
COc1ccccc1NC(=O)CCCC(=O)OCC(F)(F)C(F)F | -1.37%
Nn1c(SCC(=O)NCC2CCCO2)nnc1-c1ccc(OC(F)F)cc1 (centres unmarked) | -68.5%
O=C(CCCN1CCC(C(=O)c2ccc(F)cc2)CC1)c1ccc(F)cc1 | -78.5%
COc1ccc(CCN(Cc2cc3cc(C)ccc3[nH]c2=O)C(C)=O)cc1OC | -6.87%
COc1ccc(OC)c(NC(=O)CSc2nnc(Cc3cccn3C)n2-c2ccc(F)cc2)c1 | -10.4%
CC(CCN1C(Nc2ccccc2)=NC[C@@H]1Cc1ccccc1)c1ccccc1 (some centres unmarked) | -74.8%
COc1ccc(/C=N/NC(=O)c2ccc3nc[nH]c3c2)c(OC)c1OC | 12.9%
Cc1c(C)n(C)c2ccc(C(=O)NCCCN3CCOCC3)cc12 | 10.8%
Cc1ccc(-n2cc(CN3CCNC(=O)CC3)c(-c3ccc(F)cc3)n2)cc1 | -35.4%
CN1CCC(Oc2ccccc2Sc2ccccc2)CC1.O=C(O)C(=O)O | -64.5%
O=C(COC(=O)/C=C/c1cccs1)NC(c1ccccc1)c1ccccc1 | -2.53%

SMILES | hERG current change (%, negative = inhibition) at 10uM
Cc1cc(S(=O)(=O)NCCCN2CCOCC2)c(Cl)cc1Cl | -13.1%
Cc1cc(OCCN2CCCCCC2)ccc1[N+](=O)[O-].O=C(O)C(=O)O | -46.2%
CC(C)(C)c1ccc(/C=C/C(=O)NCCCn2ccnc2)cc1 | -46.5%
O=C(c1ccccc1)C(Nc1ccccn1)c1ccccc1 (centres unmarked) | 1.36%
O=C(Nc1ccccn1)c1ccc2c(=O)n3c(nc2c1)CCCCC3 | -47.2%
CCOC(=O)N1CCN(CCC(=O)Nc2ccc(C)cc2)CC1 | 4.65%
Cc1ccc(C(=O)N/C(=C\c2sccc2C)C(=O)NCCCN2CCOCC2)cc1 | -17.7%
CCCN1CCN(C(=O)c2ccc3nc(CC)c(CC)nc3c2)CC1 | 1.54%
N#Cc1ccc(C(=O)OCCc2cc3ccccc3c(=O)o2)cc1 | -29%
O=C(COc1ccc(Cl)cc1)NCC(=O)N1CCC2(CC1)NCCc1[nH]cnc12 | 7.16%
COc1ccc(C2/C=C\CN(S(=O)(=O)c3ccc4ccccc4c3)CC(=O)N2Cc2ccc(F)cc2)cc1 (centres unmarked) | 8.33%
COc1ccc(NC(=O)Cc2ccccc2)cc1 | 4.36%
O=C(CN1C(=O)CCOc2ccccc21)Nc1ccc(Cl)c(S(=O)(=O)N2CCOCC2)c1 | -7.44%
Cc1ccc(C(=O)N2CCC(Cc3ccccc3)CC2)cc1[N+](=O)[O-] | -63.8%
N#CCC(=O)Nc1ccc(C(=O)OCC(=O)C23CC4CC(CC(C4)C2)C3)cc1 | 12.7%
CC(C)(C)OC(=O)N[C@@H](CC(=O)OCc1ccccc1)C(=O)O | 10.9%
CN(c1ccc(C(=O)NCc2cccnc2)cc1)S(=O)(=O)c1ccc(Cl)cc1 | -15.8%
CCS(=O)(=O)N1CCN(Cc2ccncc2)CC1.O=C(O)C(=O)O | 13.2%
CC(C1CC2CCC1C2)N1CC(O)=C(c2nc3ccccc3[nH]2)C1=N (centres unmarked) | -17.9%
CCN(CC(=O)Nc1ccc(N2CCOCC2)cc1)C(=O)Cc1ccccc1 | 3.76%
COc1cc(NC(=O)CCN2CCN(Cc3ccccc3)CC2)cc(OC)c1 | -20.1%
O=C(O)C(=O)O.c1ccc(CNCCc2ccc3c(c2)OCO3)nc1 | 2.74%
COc1ccc(CNCC(O)(c2ccccc2)c2ccc(F)cc2)cc1OC (centres unmarked) | -61.2%

SMILES | hERG current change (%, negative = inhibition) at 10uM
COc1ccc2[nH]c3c(c2c1)CCNC3=O | 7.33%
COc1ccc(C(=O)NC2CC2)cc1OC1CCN(Cc2ccc(SC)cc2)CC1 | -88.7%
Cc1ccc(-c2nnc(Nc3ccccc3)c3ccccc23)cc1S(=O)(=O)NCC1CCCO1 (centres unmarked) | -40.5%
COc1cccc(NC(=O)C2CCN(S(C)(=O)=O)CC2)c1 | -7.92%
Cn1c(=O)cc(OCCCC(=O)NCCN2CCN(c3ccccc3F)CC2)c2ccccc21 | -7.18%
CCOc1ccc(C(=O)NCC(=O)NC(C)c2ccc(-n3ccnc3)cc2)cc1OCC (centres unmarked) | -77.4%
O=c1[nH]c(O)c(C=Nc2ccc(F)c(Cl)c2)c(=O)[nH]1 | 7.3%
O=C(CN1c2cccc3cccc(c23)S1(=O)=O)Nc1ccccc1 | 24.3%
O=C1CC(=O)Nc2cc(S(=O)(=O)N3CCN(c4ccc([N+](=O)[O-])cc4)CC3)ccc2N1 | -66.8%
CCC(CC)NC(=O)C1CCN(S(=O)(=O)c2cccs2)CC1 | 1.92%
CCOc1ccccc1CN1CCNC(=O)C1CC(=O)NCc1nccn1CC (centres unmarked) | 18.8%
COc1ccccc1C(CCNCc1ccccc1)c1ccc(OC(C)C)cc1 (centres unmarked) | -59.3%
COc1ccc(OCC(O)CN(CC(O)COc2ccc(OC)cc2)c2cccc(O)c2)cc1 (centres unmarked) | 2.41%
Cc1cc(CN(C)C(=O)c2ccc3nc(Cc4ccccc4F)oc3c2)on1 | -5.71%
CCOC(=O)N1CCN(C(=O)C(NS(=O)(=O)c2cccc3nsnc23)c2ccccc2)CC1 (centres unmarked) | -47.1%
CN(C)CC/C=C1/c2ccc(F)cc2Sc2ccc(Cl)cc21.Cl | 5.06%
Cc1cc2ccccc2n1CCNC(=O)C(C)(C)C | 11.7%
CCOC(=O)N1CCC(N(CCN(C)C)C(=S)Nc2ccccc2OC)CC1 | -16.2%
CC1CC1C(=O)OCC(=O)NNC(=O)c1ccc([N+](=O)[O-])cc1 (centres unmarked) | -2.32%
COc1ccc(NC(=O)c2c(C)nn(-c3ccccc3)c2Cl)cc1 | 20.4%

From publication PMC4336329 (PLoS ONE, 2015)
